The panel holds about 83,000 compounds, 20% with a hit somewhere; the sample as a whole holds those more often.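 Negative percent growth values reflect cell death: -40 means 40% of the cells present at the start died, and -100 means all died.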 Active and inactive are the calls of the source.

This experiment concerns HCT-15 colon. Kind of experiment: NCI-60 one-dose screen, 48 h (100 = growth as untreated, 0 = no growth, -100 = all killed). The note with it: 10 µM. Here is the method: Growth inhibition of the HCT-15 human tumor cell line is measured as a screen for anti-cancer activity. Cells are grown in 96 well plates and exposed to the test compound for 48 hours. Compounds are tested at a single concentration, which is 10^-5 M for most compounds. The reported endpoint is percent growth (GI% or GIPRCNT), where numbers from 0 - 100% represent growth inhibition, and numbers from -100% - 0 represent cell death. For example, a value of 40 represents 60% growth inhibition. A value of 0 means no net growth occurred over the course of the experiment. A value of -40 indicates 40% of cells at the beginning of the experiment died by the end of the experiment. A value of -100 means all cells are dead at the end of the experiment.
NCI-60 Human Tumor Cell Lines Screen was performed using the standard one-dose NCI protocol, which is described in more detail at https://dtp.cancer.gov/discovery_development/nci-60/default.htm.
Compounds with GIPRCNT values below 10 were considered active. Activity score was based on GIPRCNT using the following formula: […]
Score is 0 for GIPRCNT values of 100 or above, 50 for GIPRCNT values of 0, and 100 for GIPRCNT values of -100.
For `CC(=O)OC(OC(C)=O)C1CCCO1` (stereo not given), the growth was 104% (inactive).
For `Cc1cc2nc(CC(=O)c3ccccc3)c(=O)[nH]c2cc1C`, the growth is 87.7% (inactive).
For the compound `COc1ccc(OC)c(/C=C2\CCc3ccccc3C2=O)c1`, the growth was 24.3% (inactive).
Consider `CCN1C(=O)/C(=C/C=C/N(C)c2ccccc2)SC1=S`, for which the growth was 81.5% (inactive).
Turning to `N#Cc1ccc(NC(=O)Nc2cccc(C#N)c2)cc1`, the growth is 67.4% (inactive).
Consider `Cc1ccc(S(=O)(=O)O)c(C)c1`, for which the growth was 104% (inactive).
`O=C(O)C(c1ccccc1)C(O)c1ccccc1` (stereo not given): the growth is 102% (inactive).
Consider `CC1(c2ccccc2)NC(=O)NC1=O` (stereo not given), for which the growth is 110% (inactive).
Take `NC(=O)c1ccc(N=C(N)N=C(N)N)cc1`: the growth is 95.7% (inactive).
Turning to `Cc1nc2ccccc2c(C(=O)O)c1O`, the growth is 107% (inactive).
With `C=C[Si](OC(C)=O)(OC(C)=O)OC(C)=O`, the growth was 103% (inactive).
As for `O=C(/C=C/C(=O)c1ccccc1)c1ccccc1`, the growth was 79.2% (inactive).
The figure for `CC(=O)OC(C(=O)O)c1ccccc1` (stereo not given) is 111% (inactive); for `CC(C)NC(=O)OCc1c(COC(=O)NC(C)C)c(-c2ccc(Cl)c(Cl)c2)n2c1SCC2` it is 47.6% (inactive).
Take `OCC(O)C(O)C(O)C(O)/C=N/O` (stereo not given): the growth is 105% (inactive).
`CN(C)c1ccc2oc(=O)c3ccccc3c2c1`: the growth is 101% (inactive).
For the compound `Cc1cc(/C=C/c2ccc3cc(N(C)C)ccc3[n+]2C)c(C)n1-c1ccccc1`, the growth is -29.5% (active).
As to `COC(=O)C(O)c1ccccc1` (stereo not given), the growth is 105% (inactive).
As for `O/N=C/c1ccc(O)cc1O`, the growth was 89.9% (inactive).
Then `CC(=O)c1c[nH]c2ccccc12`, with 101% (inactive); and `O=C1Cc2ccccc2C(=O)O1`, with 110% (inactive); and `O=C(Nc1cc(-c2ccccc2)[nH]n1)c1ccc(Cl)cc1`, with 61.4% (inactive).
Regarding `O=C(O)/C=C/c1ccc2c(c1)CCC2`, the growth is 99.5% (inactive).
Turning to `CC1NC(=O)NC1CCCCCC(=O)O` (stereo not given), the growth is 98.4% (inactive).
For `COc1cc2c3c(n(C)c(=O)c2cc1OC)-c1cc2c(cc1C3=O)OCO2`, the growth was 81% (inactive).
In the case of `CCCNc1ccc(C2=NCCCN2)cc1`, the growth is 97.8% (inactive).
In the case of `O=C(N/N=C/c1ccccc1O)Nc1nn[nH]n1`, the growth was 91.1% (inactive).
With `CCCCCCCCCCC1CO1` (stereo not given), the growth is 104% (inactive).
In the case of `CCOC(=O)c1[nH]c(C)c(C(=O)O)c1C`, the growth was 109% (inactive).
`Cc1cc(N)c(S(=O)(=O)O)c(N)c1`: the growth was 105% (inactive).
On to `Nc1nc(N)c2cc(S(=O)(=O)c3cccc(C(F)(F)F)c3)ccc2n1`, for which the growth is 33.2% (inactive).
Turning to `CN(C)c1nc2c([nH]1)c(=O)n(C)c(=O)n2C`, the growth was 108% (inactive).
With `O=C(/C=C\c1ccc(O)cc1)c1ccccc1`, the growth was 88.5% (inactive).
Consider `CC(=O)/C(Cc1ccccc1)=N/O`, for which the growth was 99.7% (inactive).
As to `CC(C)=CC(=O)OC(=O)C=C(C)C`, the growth was 102% (inactive).
The figure for `COc1cc2c(cc1O)CC[C@@H]1C2CC[C@@]2(C)C1CC[C@@H]2O` (stereo not given in full) is 29.9% (inactive); for `CN(C)C(=O)Oc1cccc([N+](C)(C)C)c1` it is 95.6% (inactive); for `S=c1nn[nH]c2ccccc12` it is 103% (inactive).
Turning to `O=[N+]([O-])c1ccc(N=Nc2ccccc2)cc1`, the growth is 100% (inactive).
For the compound `CCOc1ccc(I)cc1`, the growth is 103% (inactive).

Values taken from PubChem BioAssay (NCI).
